This is a sample that favours compounds with a hit; in the whole collection about 13% have one here.
Pf growth 48h = inhibits P. falciparum growth in the first generation, 48 h | P. falciparum luciferase growth in erythrocytes, 48 h | Potency, µM (series often up to 28.7 µM), actives largely listed as inhibitors | 310,000 tested, 5.9% active
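Erythrocytes infected with P. falciparum carrying an integrated firefly luciferase reporter (2% hematocrit, 0.1% parasitemia final) were exposed to compounds in RPMI 1640 with 0.5% Albumax at 37 C, 5% CO2. Growth inhibition was scored as reduced luminescence.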
Pf growth 96h = P. falciparum growth inhibition at 96 hour, primary screen for plastid delayed-death inhibitors. P. falciparum luciferase reporter growth, 96 h. Potency, µM (doses to about 28.7 µM), usual class: inhibitors. 320,000 tested, 6.9% active. AID 504834
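Compounds incubated with erythrocytes infected by luciferase-expressing P. falciparum (2% hematocrit, 0.05% parasitemia final) for 96 hours, 37 C in 5% CO2. Growth inhibition scored as decreased luciferase luminescence.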
HCV inh = HCV inhibition | 340,000 tested, 3.4% active | Potency, µM (titrated, usually from 41.8 µM), hits mostly inhibitors | Huh7.5.1 HCVcc-Cre infection, luciferase reporter, 44 h
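A cell-based infection assay in which seeded cells (1,000 per well) receive test compound after 4 h, are inoculated with HCVcc-Cre at approximately 0.5 moi, and are incubated 44 h before luminescence detection.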
HCMV inh = human cytomegalovirus inhibition | HFF cells, HCMV-luciferase reporter, 72 h; hits give low values | activity change, negative = inhibition, % at 57.5 µM | 410,000 tested, 4.5% active | AID 1259415; in the data active = activity change below about -60%; inconclusive = no clear call, values can overlap the other calls; inactive = above about -39%
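Luciferase read-out from HCMV-luciferase-infected HFFs (MOI 1 PFU/cell) 72 h post infection at 37C; compounds added after 16 h cell attachment; activity normalized between buffer-only basal and Salinomycin (10uM) inhibitor controls.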
Each line names hits and unclear results; the compound was inactive in the other large screens. Unless noted, calls follow the shape of the dose curve; as a rule, active = well fitted inhibition curve with a large enough effect; inconclusive = small, poorly fitted or top-dose-only effect, or another doubt; inactive = no such curve, though single readings can be large or run the other way.

CCCCN(CCCC)Cc1cc(=O)oc2cc(OC)ccc12	none (no result: Pf growth 48h, Pf growth 96h, HCV inh)
C=CCNc1nc(-c2sc(NC(=O)CC)nc2C)cs1	Pf growth 48h inconclusive, HCV inh inconclusive
C[C@@H](C(=O)Nc1ccc2ccccc2c1)[C@@H]1C[C@@]1(C)[C@@H](NC(=O)c1ccccc1)c1ccccc1	Pf growth 48h inconclusive, Pf growth 96h 13µM
COc1ccc(C2C(C(=O)Nc3cc(C)on3)c3ccccc3C(=O)N2C)cc1 (centres undefined)	Pf growth 48h inconclusive
Oc1cccc(-c2nc3c4c(ncn3n2)-c2ccccc2CC42CCCC2)c1	Pf growth 48h 12µM, Pf growth 96h 9.3µM, HCMV inh -93 (no result: HCV inh)
COc1ccc(S(=O)(=O)Nc2cccc(-c3ccc(N4CCC(C)CC4)nn3)c2)cc1OC	none (no result: Pf growth 48h, Pf growth 96h, HCV inh)
COc1ccc(NC(=O)C2CCCCN2S(=O)(=O)c2ccc(F)cc2)cc1 (centres undefined)	Pf growth 96h 0.586µM, HCV inh inconclusive
C[C@H](NC(=O)[C@H]1N2C(=O)c3ccccc3C2SC1(C)C)C(=O)N1CCC[C@H]1C(=O)O (some centres undefined)	Pf growth 48h inconclusive, Pf growth 96h inconclusive, HCV inh 1µM
O=C(N/N=C/c1cc(Br)c(Br)o1)c1cc2ccccc2o1	HCMV inh active
CCC[C@H]1[C@@H](NS(=O)(=O)c2ccc(-c3ccccc3)cc2)CC[C@@]23CCCN2C(=O)CCC[C@@H]13	none (no result: Pf growth 48h, Pf growth 96h, HCV inh)
CCc1ccc(NC(=O)c2ccc(F)c(S(=O)(=O)N3CCC(C)CC3)c2)cc1	none (no result: Pf growth 48h, Pf growth 96h, HCV inh)
COc1ccc(CC2(CO)CCN(S(=O)(=O)N(C)C)CC2)cc1	Pf growth 96h 5.9µM
Cc1cccc(OCC(=O)NC(Cc2ccccc2)C(=O)O)c1 (centres undefined)	none
C=CCn1c(SCC(=O)N(C(C)CC)C2CCS(=O)(=O)C2)nc2ccccc2c1=O (centres undefined)	Pf growth 48h inconclusive, Pf growth 96h 5.86µM
COCCn1c(SCC(=O)c2ccc(OC)cc2)nc2cc(C(=O)NC3CCCC3)ccc2c1=O	none (no result: Pf growth 48h, Pf growth 96h, HCV inh)
COc1ccc(C2C(C(=O)Nc3cccc(C)n3)c3ccccc3C(=O)N2C)cc1 (centres undefined)	Pf growth 48h inconclusive, Pf growth 96h 3.7µM
Cc1ccc(-n2nc(CC#N)c(C#N)c2N)cc1	none
O=C(CCCN1C(=O)/C(=C/c2ccc(F)cc2)SC1=S)NC1CCS(=O)(=O)C1 (centres undefined)	Pf growth 48h 9.28µM, Pf growth 96h 10.4µM, HCMV inh -72.3
O=[N+]([O-])c1cccc(-n2nncc2-c2ccccc2)c1	none
COc1cccc(-n2c(-c3cccc(S(=O)(=O)N(C)C)c3)n[nH]c2=S)c1	Pf growth 96h inconclusive
CC[C@H](C)[C@@H]1NC(=O)[C@H]([C@@H](C)CC)NC(=O)[C@@H](CC(C)C)NC(=O)[C@H](Cc2ccccc2)NC(=O)[C@H](Cc2ccccc2)NC(=O)[C@@H]2CCCN2C(=O)[C@@H]2CCCN2C(=O)[C@H](C(C)C)NC(=O)[C@H](CC(C)C)NC1=O	HCMV inh -80.5 (no result: Pf growth 48h, Pf growth 96h)
c1cc(Nc2ncnc3sc4c(c23)CCC4)ccn1	Pf growth 48h 1.65µM, HCMV inh -63.3
CCC(=O)c1ccc(OCC(O)CNCCc2ccc(Cl)cc2)cc1 (centres undefined)	Pf growth 48h 11.7µM, Pf growth 96h inconclusive
COc1cc(C(CC(=O)NCc2ccccc2Cl)N2Cc3ccccc3C2=O)cc(OC)c1OC (centres undefined)	none (no result: Pf growth 48h, Pf growth 96h, HCV inh)
CCOC(=O)N1CCC(NC(=O)c2cnn(-c3ccc(C)cc3)c2C2CCN(C(=O)OC(C)(C)C)CC2)CC1	none (no result: Pf growth 48h, Pf growth 96h, HCV inh)
Oc1ccccc1-c1cncn1Cc1ccccc1	Pf growth 96h 14.7µM, HCV inh inconclusive, HCMV inh inconclusive (no result: Pf growth 48h)
CC(=O)c1ccc(NC(=O)C2CCC(C)(C(=O)O)C2(C)C)cc1 (centres undefined)	Pf growth 96h inconclusive
Oc1ccc(Cn2ccnc2)c2cccnc12	Pf growth 48h 3.7µM, HCV inh inconclusive
CC1(C(=O)N/N=C/c2ccc3c(c2)OCO3)CC1(Br)Br (centres undefined)	Pf growth 96h 5.2µM
C[C@@H]1CN([C@@H](C)CO)C(=O)c2cccc(NC(=O)C3CCCCC3)c2O[C@@H]1CN(C)C(=O)NC1CCCCC1	none (no result: Pf growth 48h, Pf growth 96h)
O=C(c1ccc(F)cc1)[C@@H]1[C@@H](C(=O)c2ccccc2)[C@@]2(C(=O)Nc3ccccc32)[C@H]2c3ccccc3C=CN12	Pf growth 48h inconclusive, Pf growth 96h 5.22µM (no result: HCMV inh)
Cc1cccc(OCC(=O)Nc2ccccc2N2CCCCC2)c1C	Pf growth 48h 11.7µM, Pf growth 96h 1.85µM, HCV inh inconclusive
CN(C)c1ccc2nc3c(=O)[nH]c(=O)nc-3n(CC(O)C(O)C(O)CO)c2c1 (centres undefined)	Pf growth 48h 4.15µM
CCOC(=O)[C@]12CCCC=C1N(Cc1ccccc1)C(=O)[C@H](CC(=O)N1CCN(C(=O)c3ccco3)CC1)C2	none (no result: Pf growth 48h, Pf growth 96h, HCV inh)
CCOc1cc(CNC2CCCC2)c(Cl)cc1OCC(=O)Nc1ccccc1	Pf growth 48h 10.4µM, HCV inh inconclusive

Source: PubChem
